Results on ten molecules are retold here after PubChem BioAssay (NCATS).

Records with an inconclusive call do not appear. Calls of active or inactive are those of the source. Unless noted, calls follow the shape of the dose curve; as a rule, active = well fitted curve in the direction sought with a large enough effect; inconclusive = small, poorly fitted or top-dose-only effect, or another doubt; inactive = no such curve, though single readings can be large; an effect the other way counts as inactive or inconclusive.

The target in test [1] is Luciferin 4-monooxygenase (Photinus pyralis) (UniProt P08659). Put plainly: Biochemical firefly luciferase enzyme assay for NPC (AID 624030).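 Also: purified P. pyralis luciferase at 10 nM with luciferin and ATP substrate; 0% = DMSO and -100% = full luciferase inhibition by PTC124 control; nearly all actives have a fitted effect of over 70% in size.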 Summed up:
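Direct inhibition of firefly luciferase enzyme (10 nM final, 50 mM Tris Acetate) assessed by luminescence within 5 minutes. Percent activity scaled between DMSO and PTC124 positive control, with concentration-effect curves classified by fit quality and response.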

Test [2] in a line: S16 Schwann cell viability assay (CellTiter-Glo assay) (AID 624031).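 Also: native untransfected S16 rat Schwann cells; cellular ATP luminescence as a viability measure; plate controls were DMSO-treated cells for no effect and cell-free wells for full effect; nearly all actives have a fitted effect of over 70% in size.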 Put shortly:
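Following overnight culture in 10% FBS DMEM, parental S16 rat Schwann cells are dosed for 24 h at 37 °C. Viability is read as CellTiter-Glo luminescence and expressed as % activity relative to DMSO (0%) and no-cell wells.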

Test [3] in a line: S16 Schwann cell PMP22 intronic element beta-lactamase assay (AID 624044; calls by dose curve;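 also: 0% = DMSO and -100% = potassium clavulanate positive control; nearly all actives have a fitted effect of over 15% in size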). Summed up:
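Beta-lactamase reporter under a PMP22 intronic regulatory element in stable S16 rat Schwann cells; 24 h compound exposure. 460 nm blue signal normalized between DMSO (0%) and potassium clavulanate, with 535 nm FRET tracking viability; curves classed by r2 and response.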

A short description of test [4]: qHTS of Trypanosoma Brucei Inhibitors: LOPAC Validation (AID 624147). Also: 0% is about no effect. Summed up:
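Glycolytic pyruvate kinase of T. brucei was incubated with substrate, test compound and 130 uM ADP for 45 minutes at room temperature. Luminescent Kinase-Glo Plus signal was measured after 10 minutes.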
(In general: In qHTS, concentration-response curves come from the screen itself.)

The target in test [5] is Glucagon-like peptide 1 receptor (Homo sapiens) (UniProt P43220). Put plainly: qHTS of GLP-1 Receptor Agonists: LOPAC Validation (AID 624148).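 Also: luminescence from a luciferase reporter switched on by cAMP; 0% is about no effect; higher luminescence signal means agonism.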 Put shortly:
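Agonism scored as increased luciferase luminescence driven by cAMP in HEK293 clones carrying GLP-1R. Cells settled 12 hours, received compound for 4-6 hr at 37 deg C, 5% CO2, and were read after 12 min detection reagent at RT.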

Test [6] can be described thus: qHTS of Nrf2 Activators: LOPAC Validation (AID 624149). Also: 0% is about no effect. Put shortly: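 Cells (AREc32_Fluc) are plated at 1000 per well in OPTI-MEM containing 5% FBS and left overnight. Compounds are pinned in and incubated 24 hr at 37 deg C, and firefly luciferase is detected with Steady-Glo.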
The nature of test [7]: HTS Assay for Allosteric Antagonists of the Human D2 Dopamine Receptor: Hit Validation in HTRF (AID 624455).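 Also: stable D1 dopamine receptor cell line scored for blocking the D1 response; % is scaled to controls: 0 for no effect and ±100 for the full control effect.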 Put shortly: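 Inhibition of the D1-mediated response is measured by HTRF in cells that stably express the D1 dopamine receptor. Compounds reaching this step are hits from calcium-flux antagonism testing at EC80 dopamine in inducible Hek293 Trex D2 cells.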
In general terms: In TR-FRET formats the signal depends on donor and acceptor labels being close together.

The target in test [8] is Retinoic acid receptor RXR-alpha (Homo sapiens) (UniProt P19793). Put plainly: qHTS assay for small molecule antagonists of retinoid X receptor alpha signaling (AID 588546; active = well fitted inhibition curve with a large enough effect in the signal ratio, with a control signal flat, not every such curve was filed as active; the % refers to the signal ratio;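 also: cells stimulated with 9-cis-retinoic acid as agonist; % is scaled to controls: 0 for no effect and ±100 for the full control effect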). The settings on record: HEK293T RXRa-UAS-bla, beta-lactamase ratio, antagonist mode. Summed up:
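Beta-lactamase reporter inhibition, read as CCF4 fluorescence ratio (ex 405, em 460/530 nm) after 2 h at RT. HEK293T UAS-bla cells, 2500/well, were stimulated with 9-cis-RA at 500 or 100 nM final alongside test compound for 18 h at 37 C.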

Test [9] deals with Thyroid hormone receptor beta (Homo sapiens) (UniProt P10828). Put plainly: qHTS assay for small molecule antagonists of thyroid hormone receptor beta signaling (AID 588547; active = well fitted inhibition curve with a large enough effect in the signal ratio, with a control signal flat, not every such curve was filed as active; the % refers to the signal ratio;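 also: cells stimulated with 0.4 nM T3 agonist during compound exposure; % is scaled to controls: 0 for no effect and ±100 for the full control effect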). The settings on record: TR-UAS-bla HEK293, beta-lactamase ratio, antagonist mode, 18 h. Summed up: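 Inhibition of T3-driven (0.4nM final) beta-lactamase reporter activity was measured over 0.59 nM to 92 uM compound after 18 h at 37 C. The cells were GripTite HEK293 TR-UAS-bla in charcoal/dextran-stripped serum, with CCF4 ratio read-out and IC50 from Hill fits.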

The nature of test [10]: S16 Schwann cell PMP22 intronic element firefly luciferase assay (AID 624032). Also: nearly all actives have a fitted effect of over 30% in size. Also: potency is read from the fitted curve at half-maximal effect. Put shortly:
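Luciferase reporter of PMP22 intronic-element expression in stably transfected S16 rat Schwann cells, read by ONE-Glo luminescence after 24 h compound exposure at 37 C. Activity scaled between DMSO (0%) and positive-control PTC124; concentration-effect curves quality-classified.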

Test [11] deals with Glutaminase kidney isoform, mitochondrial (Homo sapiens) (UniProt O94925). Put plainly: qHTS for Inhibitors of Glutaminase (GLS): LOPAC Validation (AID 624146).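 Also: glutamate product detected by oxidase and peroxidase coupled Amplex red fluorescence gain; % is scaled to controls: 0 for no effect and ±100 for the full control effect; nearly all actives have a fitted effect of over 60% in size.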 Put shortly:
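Assay buffer: 45 mM KH2PO4 pH 8.2, 0.02% Tween-20. hKGA acts on L-glutamine (1 mM solution added); product glutamate is reported by an oxidase/peroxidase Amplex Red coupling, with fluorescence taken at baseline and 30 min.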

Test [12] is described as follows: Cytotoxicity counterscreen for NFkB agonists and antagonists (AID 624476; also: % is scaled to controls: 0 for no effect and ±100 for the full control effect). (In general: The purpose of a counterscreen is to sort out artefacts and off-target activity.)
Test [13] is described as follows: qHTS Assay for Identification of Small Molecule Agonists for NFkB Signaling Pathway. (AID 624478).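 Also: compounds tested together with TNF alpha at its EC50 of 10 pM; 0% is about no effect.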 Summed up:
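Activators were sought in reporter cells stimulated at the TNF alpha EC50 (10 pM final). Compound and cytokine were co-incubated 5 hours at 37 C before beta-lactamase substrate detection by dual-emission fluorescence.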

Test [14] is described as follows: qHTS Assay for Identification of Small Molecule Antagonists for NFkB Signaling Pathway. (AID 624479; calls by dose curve).
Test [15] in a line: Cell Proliferation Assay against the TMD8 Cell Line (AID 651645).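 Also: cells exposed to compound for 48 h before reading.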 Conditions: TMD8 DLBCL cell line proliferation/viability; at 46.1 µM (top of the series) unless noted. Put shortly: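 TMD8 ABC DLBCL cells, 500 per well in phenol red-free RPMI with 5% FBS, were treated with compound by pin transfer and incubated 48 hours at 37C, 5% CO2. Viability was read by CellTiter-Glo luminescence, normalised to DMSO (100%) and 9.2 uM bortezomib (0%).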

Test [16] in a line: Cell Proliferation Assay against the TMD8 Cell Line (Caspase readout at 8 hrs) (AID 651713).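 Also: 0% = DMSO and 100% = 9.2 µM bortezomib caspase signal.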 Summed up:
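Caspase 3/7 activation in ABC DLBCL TMD8 cells is measured by luminescence after an 8 h compound exposure at 37C. Relative light units are scaled between DMSO (0%) and 9.2 uM final bortezomib (100%).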

Test [17] can be described thus: Cell Proliferation Assay against the HBL1 Cell Line (AID 651646).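 Also: cells exposed to compound for 48 h before reading.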 The settings on record: HBL1 DLBCL cells; at 46.1 µM (top of the series) unless noted. Summed up:
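CellTiter-Glo luminescence after 48 h compound exposure at 37C gives percent activity, with DMSO as 100% and 9.2 uM bortezomib final as 0%. Cells: 500 log-phase HBL1 per well, RPMI plus 5% FBS.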

Test [18] is described as follows: Cell Proliferation Assay against the TMD8 Cell Line (Caspase readout at 16 hrs) (AID 651712). Put shortly: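 Caspase-Glo luminescence measured apoptosis after a 16 h, 37 C compound exposure of TMD8 cells (500 cells/well, 5% FBS RPMI). DMSO set 0% and bortezomib at 9.2 uM final set 100% activity.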
The nature of test [19]: qHTS assay for small molecule agonists of the antioxidant response element (ARE) signaling pathway (AID 651741; active = well fitted activation curve with a large enough effect in the signal ratio; the % refers to the signal ratio; also: potency is read from the fitted curve at half-maximal effect). Put shortly: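 Beta-lactamase reporter under ARE control in HepG2 cells, 2,000 per well, was induced by 16 h compound treatment at 37 C. Read-out was fluorescence from LiveBLAzer B/G FRET substrate after 2 h at room temperature.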

Chain of Glucagon-like peptide 1 receptor (Homo sapiens) (P43220 whole entry, looked up): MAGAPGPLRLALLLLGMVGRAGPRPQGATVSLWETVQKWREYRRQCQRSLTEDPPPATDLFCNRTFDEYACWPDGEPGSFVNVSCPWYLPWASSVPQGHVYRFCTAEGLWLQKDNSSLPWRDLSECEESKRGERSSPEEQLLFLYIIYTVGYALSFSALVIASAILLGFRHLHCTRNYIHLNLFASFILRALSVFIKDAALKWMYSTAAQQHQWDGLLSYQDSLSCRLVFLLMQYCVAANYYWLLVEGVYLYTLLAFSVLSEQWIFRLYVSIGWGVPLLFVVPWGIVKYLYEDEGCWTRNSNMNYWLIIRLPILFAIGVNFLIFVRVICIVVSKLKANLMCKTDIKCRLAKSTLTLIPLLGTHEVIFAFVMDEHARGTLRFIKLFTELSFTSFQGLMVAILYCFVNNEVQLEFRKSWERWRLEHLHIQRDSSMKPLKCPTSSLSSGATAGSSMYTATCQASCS
Chain of Luciferin 4-monooxygenase (Photinus pyralis) (P08659 whole entry, looked up): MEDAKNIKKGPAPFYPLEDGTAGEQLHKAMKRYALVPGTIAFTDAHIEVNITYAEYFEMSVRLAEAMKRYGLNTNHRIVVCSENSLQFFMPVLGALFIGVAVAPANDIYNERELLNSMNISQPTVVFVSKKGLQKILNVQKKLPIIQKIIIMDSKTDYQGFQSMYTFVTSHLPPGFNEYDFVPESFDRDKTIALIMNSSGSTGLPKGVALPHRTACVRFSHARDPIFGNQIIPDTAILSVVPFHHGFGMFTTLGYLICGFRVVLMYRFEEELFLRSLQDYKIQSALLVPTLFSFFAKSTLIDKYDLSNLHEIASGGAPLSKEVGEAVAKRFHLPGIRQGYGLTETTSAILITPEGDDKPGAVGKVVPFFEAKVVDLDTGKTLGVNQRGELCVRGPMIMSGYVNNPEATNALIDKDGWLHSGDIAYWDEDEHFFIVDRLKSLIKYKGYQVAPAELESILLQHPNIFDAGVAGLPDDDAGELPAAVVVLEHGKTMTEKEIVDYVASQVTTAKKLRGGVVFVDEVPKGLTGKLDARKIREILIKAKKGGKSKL
Chain of Retinoic acid receptor RXR-alpha (Homo sapiens) (P19793 whole entry, looked up): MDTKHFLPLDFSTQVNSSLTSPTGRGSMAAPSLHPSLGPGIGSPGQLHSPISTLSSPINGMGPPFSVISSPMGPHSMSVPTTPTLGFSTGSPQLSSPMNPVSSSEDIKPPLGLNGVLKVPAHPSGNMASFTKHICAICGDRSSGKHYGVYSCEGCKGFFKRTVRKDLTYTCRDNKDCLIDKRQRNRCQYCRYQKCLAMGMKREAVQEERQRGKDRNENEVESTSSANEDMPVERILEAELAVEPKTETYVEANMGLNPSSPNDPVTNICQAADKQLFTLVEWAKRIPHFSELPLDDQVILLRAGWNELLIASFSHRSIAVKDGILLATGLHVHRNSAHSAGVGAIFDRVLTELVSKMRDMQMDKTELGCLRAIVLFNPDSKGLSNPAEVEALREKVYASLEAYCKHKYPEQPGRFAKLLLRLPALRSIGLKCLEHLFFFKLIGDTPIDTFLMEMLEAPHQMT
Chain of Glutaminase kidney isoform, mitochondrial (Homo sapiens) (O94925 whole entry, looked up, canonical isoform): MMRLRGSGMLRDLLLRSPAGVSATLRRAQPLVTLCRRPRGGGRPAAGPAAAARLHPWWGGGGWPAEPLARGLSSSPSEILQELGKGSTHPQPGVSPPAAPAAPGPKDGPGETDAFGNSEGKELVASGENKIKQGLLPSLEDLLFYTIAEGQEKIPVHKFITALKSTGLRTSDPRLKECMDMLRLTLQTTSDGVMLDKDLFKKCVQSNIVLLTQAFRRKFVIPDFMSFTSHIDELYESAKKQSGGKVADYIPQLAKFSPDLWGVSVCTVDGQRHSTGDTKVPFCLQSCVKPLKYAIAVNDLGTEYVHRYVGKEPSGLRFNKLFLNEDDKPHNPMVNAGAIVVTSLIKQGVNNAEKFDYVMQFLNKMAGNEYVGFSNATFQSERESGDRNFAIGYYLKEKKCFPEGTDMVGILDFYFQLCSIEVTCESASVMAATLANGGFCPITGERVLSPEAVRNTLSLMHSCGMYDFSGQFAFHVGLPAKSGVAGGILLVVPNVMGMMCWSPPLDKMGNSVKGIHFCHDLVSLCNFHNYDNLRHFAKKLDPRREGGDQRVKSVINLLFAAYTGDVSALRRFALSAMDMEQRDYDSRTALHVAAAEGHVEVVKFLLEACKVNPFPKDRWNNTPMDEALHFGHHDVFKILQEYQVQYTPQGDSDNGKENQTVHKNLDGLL
Chain of Thyroid hormone receptor beta (Homo sapiens) (P10828 whole entry, looked up): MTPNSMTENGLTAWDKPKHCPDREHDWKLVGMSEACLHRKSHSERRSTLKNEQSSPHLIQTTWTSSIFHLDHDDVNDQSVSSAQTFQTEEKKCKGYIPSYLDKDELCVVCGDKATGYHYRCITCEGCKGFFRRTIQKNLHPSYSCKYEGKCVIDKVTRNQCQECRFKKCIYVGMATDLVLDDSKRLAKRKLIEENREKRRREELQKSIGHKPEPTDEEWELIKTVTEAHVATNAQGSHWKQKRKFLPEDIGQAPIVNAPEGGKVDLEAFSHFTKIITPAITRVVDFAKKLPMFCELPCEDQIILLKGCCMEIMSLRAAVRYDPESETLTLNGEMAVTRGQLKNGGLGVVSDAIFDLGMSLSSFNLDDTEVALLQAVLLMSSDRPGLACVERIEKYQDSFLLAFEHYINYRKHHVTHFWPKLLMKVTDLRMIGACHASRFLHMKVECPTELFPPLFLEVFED

As to `CCOC(=O)N1CCC(=C2c3ccc(Cl)cc3CCc3cccnc32)CC1`, the Potency entry in [1], in test [2] and in test [7] was “inactive” throughout. The result in test [3], in test [4], in test [5] and in test [6] was inactive.

On to `NC(N)=NC(=O)c1nc(Cl)c(N)nc1N`, for which the max response in test [8] is 33% (inactive). For the same molecule, in test [9], the activity change % (negative = inhibition) is 4.66% (inactive). Moreover, the Potency result in test [1], in test [2], in [10] and in [7] was “inactive” throughout. Moreover, the molecule was classed as inactive in test [11], in [4], in test [5] and in [6].

Regarding `N[C@@H]1CONC1=O`, the Potency result in [1], in test [2], in test [10] and in test [7] was “inactive” in each case. Besides, the molecule was classed as inactive in test [3], in [11], in test [4], in [5] and in [6].

Regarding `O=c1n(CCCN2CCN(c3cccc(Cl)c3)CC2)nc2ccccn12`, the Potency entry in [1], in test [2], in test [10] and in test [7] was “inactive” each time. Further, the result in [11], in [4], in [5] and in [6] was inactive.

In the case of `CCCCNc1cc(C(=O)O)cc(S(N)(=O)=O)c1Oc1ccccc1`, the Potency entry in test [1], in test [2], in [10] and in test [7] was “inactive” throughout. Also, the call in test [3], in [11], in [4], in test [5] and in test [6] was inactive.

Take `O=c1[nH]cnc2[nH]ncc12`: the max response in test [8] was -1.1% (inactive). Besides, in [9], the activity change % (negative = inhibition) was 5.35% (inactive). In addition, the Potency entry in [1], in test [2], in [10] and in test [7] was “inactive” throughout. The result in test [11], in [4], in test [5] and in test [6] was inactive.

`CC(C)C[C@H](NC(=O)[C@@H](O)[C@H](N)Cc1ccccc1)C(=O)O`: the Potency entry in test [1], in [2], in test [10], in [7], in test [12] and in test [14] was “inactive” each time. The Potency result in test [16] is “inactive”. The call in [3], in test [11], in test [4], in test [5], in [6] and in test [13] was inactive. Also, the viability (% of control) in test [15] was found to be 89.3%.

Turning to `C[C@]12CCC(=O)C=C1CC[C@@H]1[C@@H]2[C@@H](O)C[C@@]2(C)[C@H]1CC[C@]2(O)C(=O)CO`, the max response in test [8] was -13.2% (inactive). In addition, the activity change % (negative = inhibition) in test [9] was 20.5% (inactive). For the same molecule, the result in [11], in test [4], in test [5], in [6] and in test [13] was inactive. In addition, the Potency result in test [7], in test [12], in [14], in test [18] and in test [16] was “inactive” in each case. Further, the viability (% of control) in test [15] was 65.6%. Further, the viability, percent of control in [17] stood at 39.1%.

`Oc1ccc(C2CNCCc3c2cc(O)c(O)c3Cl)cc1` (stereo unspecified): the Potency entry in test [1], in test [2] and in test [10] was “inactive” throughout. Also, the outcome in [4], in [5] and in test [6] was inactive.

For `Cc1c(C)c2c(c(C)c1O)CCC(C)(COc1ccc(CC3SC(=O)NC3=O)cc1)O2` (stereo unspecified), the max response in test [8] was -61.7% (inactive). Also, the Potency entry in [2] and in [16] was “inactive” each time. In addition, the Potency in [10] was 10.2 µM (active); in test [19] it was 21.7 µM (active). Further, the outcome in test [3] and in test [13] was inactive. In addition, the viability (% of control) in test [15] amounted to 71.7%. In test [17], the viability, percent of control came out at 81.5%.
